Results as given in PubChem BioAssay AID504766 (The Scripps Research Institute Molecular Screening Center, 2011).
Out of some 340,000 compounds screened, about 3,400 (1%) were called active. This is one part of a sample in which actives are shown more often than they occur.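 The calls were made as follows: active = inhibition above the mean over all tested compounds plus 3 SD (cut at about 4.2% in these data); inactive = the rest.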

Target: Nuclear receptor subfamily 0 group B member 1 (Homo sapiens) (UniProt P51843)
Sequence (P51843 207-470 limits assumed): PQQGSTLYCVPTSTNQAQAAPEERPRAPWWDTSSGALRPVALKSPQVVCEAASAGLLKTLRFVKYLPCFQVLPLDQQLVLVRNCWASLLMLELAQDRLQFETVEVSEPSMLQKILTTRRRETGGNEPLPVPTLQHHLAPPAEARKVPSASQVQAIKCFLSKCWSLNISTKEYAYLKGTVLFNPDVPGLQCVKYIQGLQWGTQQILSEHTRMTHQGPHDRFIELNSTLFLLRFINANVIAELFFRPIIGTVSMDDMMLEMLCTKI
Assay: DAX1 (NR0B1) inhibitors, primary screen, cell-based, HEK293, Gal4-DAX1, luciferase luminescence (AID 504766);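 also: 0% = DAX1-transfected cells with DMSO and 100% = empty-vector control cells with DMSO; inhibition shows as a rise in luminescence from relieved DAX1 repression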
Details: HEK293 Gal4-DAX1 luciferase reporter, at 6.75 µM, stronger effect = higher value

Row | Compound | inhibition
1 | Cn1c(=O)n(C)c2cc(/C=N/NC(=O)c3cccc(Br)c3)ccc21 | -2.01% (inactive)
2 | Oc1ccc(-c2cccc(-c3ccc(O)cc3)c2)cc1 | 2.72% (inactive)
3 | Cc1ccc(S(=O)(=O)N(CCc2ccccc2)c2ccc3c(c2)C2CC3CCN2C(=O)OCc2ccccc2)cc1 (centres undefined) | -0.92% (inactive)
4 | COc1ccc(C(=O)OCC(=O)NCCCc2ccccc2)cc1OC | -0.04% (inactive)
5 | O=C(NCc1ccc(F)cc1)C1CCC(CNc2c(N3CCOCC3)c(=O)c2=O)CC1 (centres undefined) | 5.78% (active)
6 | O=C(Nc1ccccc1N1CCOCC1)c1csc2c1CCCC2 | -0.73% (inactive)
7 | C[C@@H]1Cn2cnc(C(=O)Nc3ccc(CNC(=O)OC(C)(C)C)cc3)c2C(=O)N1 | -0.54% (inactive)
8 | NC(=O)C1(Nc2ccc(-c3ccccc3)cc2)CCCC1 | 0.6% (inactive)
9 | Cc1cnc(C(=O)OCC(=O)NCCCc2ccccc2)cn1 | 8.25% (active)
10 | COc1ccccc1N1CCN(C(=O)C(=O)N/N=C/c2ccccc2F)CC1 | -0.62% (inactive)
11 | S=C(NN=Cc1ccccn1)Nc1ccccn1 | -4.47% (inactive)
12 | CCc1ccc(C(=O)NN=C2CCCCCC2)s1 | 1.24% (inactive)
13 | O=C(Nc1ccc2c(c1)[C@@H]1C[C@@H](CC(=O)N3CCCCC3)O[C@@H](CO)[C@@H]1O2)NC1CCCCC1 | 0.47% (inactive)
14 | O=C(Nc1ncccc1O)c1ccc(C(=O)c2ccccc2)cc1 | 10.6% (active)
15 | NC(=O)C1CCCN(CC(=O)N2CCN(c3ccccc3)CC2)C1 (centres undefined) | 6.46% (active)
16 | Cc1nc(-c2ccccc2)sc1C(=O)/C=C/N(C)C | 3.31% (inactive)
17 | CCN(CC)C(=O)C1=C(C)N(Cc2ccccc2)C(=O)C(CC(=O)NC(c2ccccc2)c2ccccc2)C1 (centres undefined) | -0.09% (inactive)
18 | CN(c1ccccc1)S(=O)(=O)c1ccc(C(=O)NCc2cccnc2)cc1 | -0.1% (inactive)
19 | COc1ccc(OC)c(NC(=O)C2CCCN2S(=O)(=O)c2ccc3c(c2)CC(C)N3C(C)=O)c1 (centres undefined) | 1.18% (inactive)
20 | COc1cc(NC(=O)CSc2nnc3ccc(-c4ccncc4)nn23)cc(OC)c1 | 0.29% (inactive)
21 | O=C(C1CCC1)N1CCN(c2ccccc2)CC1 | 0.59% (inactive)
22 | CC1(C)C2CCC1(C)C(OC(=O)CCn1ccnc1)C2 (centres undefined) | 0.23% (inactive)
23 | COc1ccc(N2CCN(C(=O)C3CCN(S(=O)(=O)c4ccc(C)cc4)CC3)CC2)cc1 | 7.45% (active)

Row | Compound | inhibition
24 | C[C@H]1CN(c2ccc(Br)cc2)C(=O)[C@@H]1CC(=O)Nc1ccc(Br)cc1 | 0.61% (inactive)
25 | Cn1nnc(NC(=S)NC(=O)c2ccccc2)n1 | 0.45% (inactive)
26 | COc1ccc(-n2c(-c3ccc(Cl)cc3)n[nH]c2=S)c(OC)c1 | 0.25% (inactive)
27 | Cc1ccc(S(=O)(=O)N2C[C@@H](C)[C@]3(C2)[C@H](O)[C@H](OC(=O)NCc2ccccc2)C[C@H]2C(=O)N(c4ccccc4)C(=O)[C@H]23)cc1 | 0.21% (inactive)
28 | CC1(C)NC(=O)N(CC(=O)Nc2ccc(-c3ccccc3)cc2)C1=O | 1.36% (inactive)
29 | C[C@H]1NS(=O)(=O)c2cc(Cl)ccc2O[C@@H]1c1ccccc1 | -0.34% (inactive)
30 | CC(=O)c1cccc(NC(=O)C2COc3ccccc3O2)c1 (centres undefined) | 2.01% (inactive)
31 | Cc1snc(SCc2c(F)cccc2Cl)c1C#N | -1.64% (inactive)
32 | CNS(=O)(=O)c1ccc(NC(=O)C2CC(=O)N(c3ccc(Cl)cc3)C2)cc1 (centres undefined) | 4.35% (active)
33 | O=C(OCC(=O)N1CCCCCC1)c1cccc(Cl)c1Cl | 3.82% (inactive)
34 | COc1ccc(NC(=O)CN2C(=O)CSc3ccc(S(=O)(=O)N4CCC(C)CC4)cc32)cc1 | -0.82% (inactive)
35 | CCC(=O)Nc1ccc2nn(-c3ccc(F)cc3)nc2c1 | 1.93% (inactive)
36 | O=C(c1cccs1)N1C[C@H](n2cc(C3CC3)nn2)[C@@H](O)C[C@@H]1c1ccccc1 | 1.63% (inactive)
37 | O=c1[nH]c2ccccc2n1C1CCN(CCOc2ccccc2)CC1 | -1.06% (inactive)
38 | CN(Cc1ccccc1)C(=O)c1cccc(C(=O)N(C)Cc2ccccc2)c1 | 0.91% (inactive)
39 | Cc1ccc(N2CC(C(=O)Nc3ccc(S(=O)(=O)N4CCCC4)cc3)CC2=O)cc1C (centres undefined) | -0.34% (inactive)
40 | O=C(CCC(=O)N1CCN(S(=O)(=O)c2ccccc2)CC1)NC1CCCc2ccccc21 (centres undefined) | 0.76% (inactive)
41 | C[C@@H]1CN([C@@H](C)CO)S(=O)(=O)c2ccc(-c3ccc(C(=O)N(C)C)cc3)cc2O[C@@H]1CN(C)Cc1ccccc1C(=O)O | 3.37% (inactive)
42 | CN1CCn2cnc(C(=O)NCC(=O)OC(C)(C)C)c2C1=O | 0.48% (inactive)
43 | COc1ccc(-c2csc3nc(-c4ccccc4F)oc(=O)c23)cc1OC | -1.37% (inactive)
44 | O=C(NCCc1ccco1)c1ccc(OCc2cn3ccccc3n2)cc1 | 0.65% (inactive)
45 | N#Cc1ccc(OCC(=O)Nc2nc(-c3ccccn3)cs2)cc1 | -0.76% (inactive)
46 | CN1OC[C@@H]2CN(C(=O)c3ccc(-c4ccccc4)cc3)[C@H](c3ccc(-c4cccc(F)c4)cc3)C[C@@H]21 | -0.68% (inactive)

Row | Compound | inhibition
47 | N#Cc1ccc(C2N=C(c3ccccc3)NO2)cc1 (centres undefined) | 4.58% (active)
48 | O=C(Nc1ncccc1O)c1ccc(S(=O)(=O)N2CCCCCC2)cc1 | 1.6% (inactive)
49 | CCOC(=O)C1=C(C)c2ccccc2OC1(C)C(=O)OCC (centres undefined) | 0.33% (inactive)
50 | CN1CCc2c(sc3c2c(NCc2ccco2)nc2nnnn23)C1 | 5.18% (active)
51 | COc1ccccc1-c1n[nH]nc1C1=CC(=O)CC(C)(C)C1 | 1.58% (inactive)
52 | c1ccc(-c2cc(-c3ccccc3)[nH]n2)cc1 | 5.19% (active)
53 | O=C(c1ccc(CS(=O)Cc2ccccc2Cl)o1)N1CCN(c2ccccc2)CC1 (centres undefined) | 0.5% (inactive)
54 | COCC(=O)N(C)C[C@H]1Oc2cc(Br)ccc2S(=O)(=O)N([C@H](C)CO)C[C@H]1C | 1.77% (inactive)
55 | CN(C)/C=C(/C(=O)c1ccc(Cl)c(Cl)c1)c1nnnn1-c1ccccc1 | 8.45% (active)
56 | CC(C)=NN1C(=O)c2ccccc2NC1(C)C | 5.58% (active)
57 | C[C@@H]1CN([C@H](C)CO)C(=O)c2cc(Br)cnc2O[C@@H]1CN(C)Cc1cncnc1 | 0% (inactive)
58 | CC(OC(=O)c1cccc(S(=O)(=O)N2CCOCC2)c1)C(=O)NCC1CCCCC1 (centres undefined) | 0.27% (inactive)
59 | COc1ccc(NC(=O)CCC(=O)N2CCN(S(=O)(=O)c3ccc(C)cc3)CC2)c(OC)c1 | -2% (inactive)
60 | CC(=O)c1ccccc1NC(=O)COC(=O)C1COc2ccccc2O1 (centres undefined) | 0.71% (inactive)
61 | O=C(O)C1CCCN1c1nc(Cl)ccc1[N+](=O)[O-] (centres undefined) | -0.69% (inactive)
62 | O=C(CSCc1ccccc1)Nc1ccccc1 | 7.09% (active)
63 | CCN(CC)C(=O)C(=O)Nc1cccc(Br)c1 | 1.59% (inactive)
64 | Cc1ccc(-c2ccc(CN3C(C(C)C)C(=O)N(Cc4cn(CCC5OCCCO5)nn4)CCS3(=O)=O)cc2)cc1 (centres undefined) | -0.79% (inactive)
65 | O=C(NN=Cc1ccc2c(c1)CCC2)c1ccccc1O | 2.24% (inactive)
66 | CCCN(C(=O)CSc1nnc(N)s1)c1c(N)n(Cc2ccccc2)c(=O)[nH]c1=O | -2.02% (inactive)
67 | COc1ccc(-c2nnc3ccc(SCc4ccccc4)nn23)cc1 | 0.1% (inactive)
68 | CC1(c2cccc(Br)c2)NC(=O)N(CC(=O)NCCC2=CCCCC2)C1=O (centres undefined) | 1.45% (inactive)
69 | COc1ccc(CN2C(=O)C(CC(=O)NCc3cccc4ccccc34)CC(C(=O)N3CCOCC3)=C2C)cc1 (centres undefined) | 0.04% (inactive)

Row | Compound | inhibition
70 | Clc1ccc(Nc2ccc3ccccc3n2)cc1 | 5.5% (active)
71 | COc1ccc(NC(=O)COC(=O)C2COc3ccccc3O2)cc1 (centres undefined) | 0.47% (inactive)
72 | Brc1ccccc1C1N=C(c2ccccc2)NO1 (centres undefined) | 1.91% (inactive)
73 | c1ccc2cc(OCCN3CCCC3)ccc2c1 | 0.12% (inactive)
74 | CC(C)(C)NC(=O)c1cc(NC(=O)c2ccco2)cc(NC(=O)c2ccco2)c1 | -1.82% (inactive)
75 | CCOC(=O)c1cc(-c2sc(NC(=O)c3ccccc3)nc2C)n(-c2ccc(Br)cc2)n1 | -0.34% (inactive)
76 | Cc1ccccc1-c1ccc2c(c1)O[C@@H](CN(C)Cc1ccc(C(=O)O)cc1)[C@@H](C)CN([C@H](C)CO)S2(=O)=O | -0.49% (inactive)
77 | Cc1cc(C)cc(C(=O)NC(=S)Nc2ccc3[nH]c(=O)[nH]c3c2)c1 | -1.15% (inactive)
78 | CNC(=O)C[C@H]1C(=O)N(c2ccc(OC)cc2)C[C@@H]1Cc1ccccc1 | 0.14% (inactive)
79 | Cn1ncc([N+](=O)[O-])c1C(=O)Nc1cc(Cl)ccc1Cl | 1.05% (inactive)
80 | O=C(Nc1cc(S(=O)(=O)N2CCOCC2)ccc1Cl)c1cc(=O)c2ccccc2o1 | -1.1% (inactive)
81 | CCN(CC)S(=O)(=O)N1CCC(C(=O)NC(C)CCc2ccccc2)CC1 (centres undefined) | 0.09% (inactive)
82 | Cc1cc(C)n(-c2ccc3nncn3n2)n1 | 0.66% (inactive)
83 | O=S1(=O)CCN(C2CCCCCCCCCCC2)CC1 | -0.26% (inactive)
84 | O=C(CSC(=S)N1CCCCC1)c1c(F)cccc1F | 8.18% (active)
85 | NC(=S)NN=Cc1ccc(OC(=O)COc2cc(Cl)c(Cl)cc2Cl)cn1 | -2.71% (inactive)
86 | C[C@H](CO)N1C[C@H](C)[C@@H](CN(C)Cc2ccc3c(c2)OCO3)OCc2cnnn2CCCC1=O | 0.31% (inactive)
87 | COc1ccc(NC(=O)CSc2nnnn2-c2cccc(OC)c2)cc1 | 0.03% (inactive)
88 | O=C(c1cc(S(=O)(=O)N2CCOCC2)ccc1Cl)N1CCOCC1 | 0.61% (inactive)
89 | COc1ccc(N2C(=O)c3ccccc3NC2c2ccc(OC)c(CN3CCOCC3)c2)cc1 (centres undefined) | 3.5% (inactive)
